# In PubChem BioAssay (NCI):
# Compounds without any hit were thinned out: in the full panel of roughly 79,000, 15% have a hit. A number with no mark means an inactive call. Active and inactive are the calls of the source. Rule as the data show it: active = growth inhibition above about 70%; inactive = the rest.
# Experiment: NCI Yeast Anticancer Drug Screen. Data for the mec2-1 strain (AID 157)
# Conditions: S. cerevisiae mec2-1 strain, at 50.0 µM (retest, dose inferred, filed as 5.0), stronger effect = higher value
# Method in brief: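 Each compound was tested on mec2-1 yeast, a strain altered in DNA damage repair or cell cycle control. Growth inhibition is reported relative to vehicle.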
row,Structure (SMILES),growth inhibition
1,CCN(CC)CCOC(=O)C1CCCCC1C(=O)C1CCCCC1 (stereo not given),0%
2,O=c1c2cc(Br)ccc2ncn1COCc1ccccc1,11%
3,C=C1C(=O)OC2C1CCC(=C)C1CC(O)C(=C)C12 (stereo not given),64%
4,CCC(CC)=NNc1ccc([N+](=O)[O-])cc1,95% (active)
5,CCN(CC)CCNc1ccc(C)c2oc3ccc(O)cc3c(=O)c12,29%
6,CCOC(=O)C[P+](c1ccc(C)cc1)(c1ccc(C)cc1)c1ccc(C)cc1,94% (active)
7,Cc1ccc(C)c(C(=O)/C=C/C(=O)O)c1,99% (active)
8,CCCC/C=C(/CCCCOCOCCOC)[Si](C)(C)C,-2%
9,C=C1C2Oc3ccccc3C1N(c1ccccc1)O2 (stereo not given),35%
10,NC(=O)N/N=C1/CC2CCCCC2c2ccccc21 (stereo not given),86% (active)
11,CC(CCN)(CCN)[N+](=O)[O-],-27%
12,COC(=O)/C=C(\NC1CC(OC2C[C@](O)(C(C)=O)Cc3c(O)c4c(c(O)c32)C(=O)c2c(OC)cccc2C4=O)OC(C)C1O)C(=O)OC (stereo not given in full),98% (active)
13,CCOc1ccc(N=Nc2ccccc2)cc1,-35%
14,O=C(CNS(=O)(=O)Cc1ccccc1)NCC(=O)NNc1ccccc1,29%
15,CC1(C)c2ccccc2Cc2cc3ccccc3nc21,99% (active)
16,CC(=O)Nc1ccc(C(C)(C)c2ccc(C)cc2)cc1,98% (active)
17,CC[C@]1(O)C[C@H]2[C@@H]3CCc4cc(OC)ccc4[C@H]3CC[C@]2(C)[C@H]1O,98% (active)
18,CCCCSc1nc2c([nH]1)c(=S)n(C)c(=S)n2C,91% (active)
19,CN(Cc1cc(C(C)(C)C)cc(Br)c1O)Cc1cc(C(C)(C)C)cc(Br)c1O,91% (active)
20,Oc1cc2c(cc1C(c1ccc(F)cc1)N1CCCCC1)OCO2 (stereo not given),73% (active)

row,Structure (SMILES),growth inhibition
1,CCCCCCCN(CCCCCCC)CC(O)Cc1cc2c(c3ccccc13)CCCC2 (stereo not given),98% (active)
2,Cc1c2ccncc2c(C)c2c1sc1ccccc12,96% (active)
3,c1ccc2c(c1)OCC(CNCCNCC1COc3ccccc3O1)O2 (stereo not given),79% (active)
4,CC(C)(C)c1ccc(Sc2ncnc3ccccc23)cc1,90% (active)
5,C(#Cc1ccccc1)Sc1ccccc1,14%
6,CCOC(=O)NC(NNc1ccc([N+](=O)[O-])cc1[N+](=O)[O-])(C(F)(F)F)C(F)(F)F,99% (active)
7,O=C1/C(=C/c2cccc(O)c2)COc2ccccc21,98% (active)
8,CNC1=C2NC(=O)/C(C)=C\C=C\C(C)C(O)C(C)C(O)C(C)C(OC(C)=O)C(C)C(OC)/C=C/OC3(C)Oc4c(C)c(O)c(c(c4C3=O)C1=O)C2=O (stereo not given),61%
9,COc1ccc(Cc2c(-c3ccc(C)cc3)n[nH]c(=O)c2C2C(=O)N(c3ccccc3)N=C2c2ccccc2)cc1 (stereo not given),96% (active)
10,Cc1ccc(Cc2n[nH]c(=O)n2N2C(=O)c3ccccc3C2=O)cc1,14%
11,COc1cc2c(c(C3C(=O)N(C)c4ccc(Br)cc43)c1OC)OCO2 (stereo not given),4%
12,CCCCCCCCC1N(C)CCCN1C,98% (active)
13,C1=Cc2ccccc2/C1=C/c1ccccc1,89% (active)
14,COC(=O)c1ccc2ccccc2c1C(=O)c1ccc(F)cc1,96% (active)
15,CCNC(=S)N/N=C(/C)c1cccc(/C(C)=N\NC(=S)NCC)n1,10%
16,c1ccc2c(c1)ccc1ncccc12,23%
17,Cc1nc(N)nn1C,-2%
18,COC(=O)C1=C(C)NC(C)=C(C(=O)OC)C1c1ccc(NCc2ccccc2)c([N+](=O)[O-])c1,53%
19,CCc1ccccc1NC(=O)C(C#N)C1=C(Cl)C(=O)c2ccccc2C1=O (stereo not given),98% (active)
20,O=C(O)c1ccc2ccccc2c1C(=O)c1cccc2ccccc12,8%

# Same assay, conditions: S. cerevisiae mec2-1 strain, at 50.0 µM, stronger effect = higher value
row,Structure (SMILES),growth inhibition
1,CCN(CC)CCOC(=O)C1CCCCC1C(=O)C1CCCCC1 (stereo not given),-1.6%
2,O=c1c2cc(Br)ccc2ncn1COCc1ccccc1,-4.1%
3,C=C1C(=O)OC2C1CCC(=C)C1CC(O)C(=C)C12 (stereo not given),94.2% (active)
4,CCC(CC)=NNc1ccc([N+](=O)[O-])cc1,97.7% (active)
5,CCN(CC)CCNc1ccc(C)c2oc3ccc(O)cc3c(=O)c12,75.5% (active)
6,CCOC(=O)C[P+](c1ccc(C)cc1)(c1ccc(C)cc1)c1ccc(C)cc1,95.6% (active)
7,Cc1ccc(C)c(C(=O)/C=C/C(=O)O)c1,70.7% (active)
8,CCCC/C=C(/CCCCOCOCCOC)[Si](C)(C)C,-1.8%
9,C=C1C2Oc3ccccc3C1N(c1ccccc1)O2 (stereo not given),19.9%
10,NC(=O)N/N=C1/CC2CCCCC2c2ccccc21 (stereo not given),13%
11,CC(CCN)(CCN)[N+](=O)[O-],15.8%
12,COC(=O)/C=C(\NC1CC(OC2C[C@](O)(C(C)=O)Cc3c(O)c4c(c(O)c32)C(=O)c2c(OC)cccc2C4=O)OC(C)C1O)C(=O)OC (stereo not given in full),97.7% (active)
13,CCOc1ccc(N=Nc2ccccc2)cc1,37.1%
14,O=C(CNS(=O)(=O)Cc1ccccc1)NCC(=O)NNc1ccccc1,29.4%
15,CC1(C)c2ccccc2Cc2cc3ccccc3nc21,93% (active)
16,CC(=O)Nc1ccc(C(C)(C)c2ccc(C)cc2)cc1,-12.2%
17,CC[C@]1(O)C[C@H]2[C@@H]3CCc4cc(OC)ccc4[C@H]3CC[C@]2(C)[C@H]1O,48.5%
18,CCCCSc1nc2c([nH]1)c(=S)n(C)c(=S)n2C,82% (active)
19,CN(Cc1cc(C(C)(C)C)cc(Br)c1O)Cc1cc(C(C)(C)C)cc(Br)c1O,86.2% (active)
20,Oc1cc2c(cc1C(c1ccc(F)cc1)N1CCCCC1)OCO2 (stereo not given),64.4%

row,Structure (SMILES),growth inhibition
1,CCCCCCCN(CCCCCCC)CC(O)Cc1cc2c(c3ccccc13)CCCC2 (stereo not given),94.7% (active)
2,Cc1c2ccncc2c(C)c2c1sc1ccccc12,90% (active)
3,c1ccc2c(c1)OCC(CNCCNCC1COc3ccccc3O1)O2 (stereo not given),57.9%
4,CC(C)(C)c1ccc(Sc2ncnc3ccccc23)cc1,89.3% (active)
5,C(#Cc1ccccc1)Sc1ccccc1,31.1%
6,CCOC(=O)NC(NNc1ccc([N+](=O)[O-])cc1[N+](=O)[O-])(C(F)(F)F)C(F)(F)F,98.2% (active)
7,O=C1/C(=C/c2cccc(O)c2)COc2ccccc21,96.1% (active)
8,CNC1=C2NC(=O)/C(C)=C\C=C\C(C)C(O)C(C)C(O)C(C)C(OC(C)=O)C(C)C(OC)/C=C/OC3(C)Oc4c(C)c(O)c(c(c4C3=O)C1=O)C2=O (stereo not given),52.8%
9,COc1ccc(Cc2c(-c3ccc(C)cc3)n[nH]c(=O)c2C2C(=O)N(c3ccccc3)N=C2c2ccccc2)cc1 (stereo not given),95.3% (active)
10,Cc1ccc(Cc2n[nH]c(=O)n2N2C(=O)c3ccccc3C2=O)cc1,-37.2%
11,COc1cc2c(c(C3C(=O)N(C)c4ccc(Br)cc43)c1OC)OCO2 (stereo not given),12.7%
12,CCCCCCCCC1N(C)CCCN1C,99.6% (active)
13,C1=Cc2ccccc2/C1=C/c1ccccc1,60.6%
14,COC(=O)c1ccc2ccccc2c1C(=O)c1ccc(F)cc1,95.5% (active)
15,CCNC(=S)N/N=C(/C)c1cccc(/C(C)=N\NC(=S)NCC)n1,38.4%
16,c1ccc2c(c1)ccc1ncccc12,3.15%
17,Cc1nc(N)nn1C,6.1%
18,COC(=O)C1=C(C)NC(C)=C(C(=O)OC)C1c1ccc(NCc2ccccc2)c([N+](=O)[O-])c1,3.65%
19,CCc1ccccc1NC(=O)C(C#N)C1=C(Cl)C(=O)c2ccccc2C1=O (stereo not given),98.7% (active)
20,O=C(O)c1ccc2ccccc2c1C(=O)c1cccc2ccccc12,83.5% (active)
